PubChem BioAssay (NCATS)
Several values for one entry are separate records, joined by “and”; a condition that tells them apart may be missing. Equal values may be shown once. Records with an inconclusive call do not appear. Activity calls are given as the source filed them. Unless noted, the call rests on the fitted dose curve; in most records, active means well fitted curve in the direction sought with a large enough effect; inconclusive means small, poorly fitted or top-dose-only effect, or another doubt; inactive means no such curve, though single readings can be large; an effect the other way counts as inactive or inconclusive.

Tests used:
[1] = qHTS for Inhibitors of Plasmodium falciparum (DD2) proliferation (AID 504314);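 further: parasite DNA measured by SYBR Green fluorescence after red cell lysis; plate controls were DMSO vehicle for no effect and artemisinin wells for full effect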
Outline: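 Erythrocytes infected with P. falciparum Dd2 (0.3% parasitemia, 2.5% hematocrit) exposed to compound 72 h at 37C, 5% CO2. Parasite DNA quantified by SYBR Green fluorescence after saponin/Triton lysis overnight; normalized to 0.29 uM artemisinin and DMSO.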

[2] = qHTS for Inhibitors of Plasmodium falciparum (GB4) proliferation (AID 504315);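 further: 0% = DMSO vehicle and -100% = 0.29 µM artemisinin control; nearly all actives have a fitted effect of over 50% in size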
Outline: (§1)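 Erythrocytes infected with P. falciparum line (0.3% parasitemia, 2.5% hematocrit final) incubated with compounds 72 h at 37 °C, 5% CO2; SYBR Green lysis buffer added, fluorescence read next day. Normalized to 0.29 uM artemisinin and DMSO.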

[3] = qHTS for Inhibitors of Plasmodium falciparum (HB3) proliferation (AID 504318);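 further: 0% = DMSO vehicle and -100% = artemisinin control; nearly all actives have a fitted effect of over 60% in size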
Outline: as §1

[4] = target: Atrial natriuretic peptide receptor 1 (Homo sapiens) (UniProt P16066); experiment: Natriuretic polypeptide receptor (hNpr1) antagonism - Pilot CMLD screen (AID 1347052; calls by dose curve;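 further: HEK293 cells with hNpr1 stimulated by hNppA peptide at 0.1 nM; cGMP level read as GloSensor luciferase luminescence after agonist stimulation; series mostly up to about 9.2 µM; on the % scale 0 is the no-effect control and ±100 the full control effect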)
[5] = qHTS for Inhibitors of Plasmodium falciparum (7G8) proliferation (AID 504316);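 further: series mostly up to about 6.7 µM; 0% = DMSO vehicle and -100% = 0.29 µM artemisinin full kill; nearly all actives have a fitted effect of over 65% in size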
Outline: as §1

[6] = qHTS for Inhibitors of Plasmodium falciparum (CP250) proliferation (AID 504320);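 further: plate controls were DMSO vehicle for no effect and 0.29 µM artemisinin control for full effect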
Outline: as §1

[7] = target: Cytochrome P450 2C9 (Homo sapiens) (UniProt P11712); experiment: qHTS Assay for Inhibitors and Substrates of Cytochrome P450 2C9 (AID 883); further: on the % scale 0 is the no-effect control and ±100 the full control effect; nearly all actives have a fitted effect of over 60% in size
Outline: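 A luminogenic readout tracked human CYP2C9 (10nM) converting deoxyluciferin (100uM, at KM) in 25mM KPO4 during 60 min at 37C with regenerated NADPH. Values normalized to 57uM sulphaphenazole as complete inhibition.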

[8] = target: Cytochrome P450 3A4 (Homo sapiens) (UniProt P08684); experiment: qHTS Assay for Inhibitors and Substrates of Cytochrome P450 3A4 (AID 884); further: series mostly up to about 57 µM; on the % scale 0 is the no-effect control and ±100 the full control effect; nearly all actives have a fitted effect of over 50% in size
Outline: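 20 nM human CYP3A4 with 25 uM Luciferin-PPXE (at KM) in 200 mM KPO4, preincubated 10 min with compound; NADPH regeneration started a 60 min RT reaction. Luciferin detected by luminescence, normalized to 57 uM ketoconazole as full inhibition.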

[9] = target: Cytochrome P450 2D6 (Homo sapiens) (UniProt P10635); experiment: qHTS Assay for Inhibitors and Substrates of Cytochrome P450 2D6 (AID 891);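 further: luciferin methyl ether substrate demethylated by CYP2D6 with NADPH regeneration; on the % scale 0 is the no-effect control and ±100 the full control effect; nearly all actives have a fitted effect of over 60% in size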
Outline: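 Human CYP2D6 (5 nM) with 30 uM Luciferin-ME EGE (at Km) in 100 mM KPO4, compound preincubated 10 min, then NADPH regeneration system for 60 min at room temperature. Luciferin read by luminescence; normalized to 1.43 uM quinidine.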

[10] = target: Cytochrome P450 2C19 (Homo sapiens) (UniProt P33261); experiment: qHTS Assay for Inhibitors and Substrates of Cytochrome P450 2C19 (AID 899); further: on the % scale 0 is the no-effect control and ±100 the full control effect; nearly all actives have a fitted effect of over 60% in size
Outline: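 NADPH-dependent conversion of Luciferin-H EGE (10uM, at KM) by 5nM enzyme in 50mM KPO4, 60 min at 37C following 10 min compound preincubation. Stopped with luciferin detection buffer; luminescence read after 20 min.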

Sequence of Atrial natriuretic peptide receptor 1 (Homo sapiens) (P16066 whole entry, looked up): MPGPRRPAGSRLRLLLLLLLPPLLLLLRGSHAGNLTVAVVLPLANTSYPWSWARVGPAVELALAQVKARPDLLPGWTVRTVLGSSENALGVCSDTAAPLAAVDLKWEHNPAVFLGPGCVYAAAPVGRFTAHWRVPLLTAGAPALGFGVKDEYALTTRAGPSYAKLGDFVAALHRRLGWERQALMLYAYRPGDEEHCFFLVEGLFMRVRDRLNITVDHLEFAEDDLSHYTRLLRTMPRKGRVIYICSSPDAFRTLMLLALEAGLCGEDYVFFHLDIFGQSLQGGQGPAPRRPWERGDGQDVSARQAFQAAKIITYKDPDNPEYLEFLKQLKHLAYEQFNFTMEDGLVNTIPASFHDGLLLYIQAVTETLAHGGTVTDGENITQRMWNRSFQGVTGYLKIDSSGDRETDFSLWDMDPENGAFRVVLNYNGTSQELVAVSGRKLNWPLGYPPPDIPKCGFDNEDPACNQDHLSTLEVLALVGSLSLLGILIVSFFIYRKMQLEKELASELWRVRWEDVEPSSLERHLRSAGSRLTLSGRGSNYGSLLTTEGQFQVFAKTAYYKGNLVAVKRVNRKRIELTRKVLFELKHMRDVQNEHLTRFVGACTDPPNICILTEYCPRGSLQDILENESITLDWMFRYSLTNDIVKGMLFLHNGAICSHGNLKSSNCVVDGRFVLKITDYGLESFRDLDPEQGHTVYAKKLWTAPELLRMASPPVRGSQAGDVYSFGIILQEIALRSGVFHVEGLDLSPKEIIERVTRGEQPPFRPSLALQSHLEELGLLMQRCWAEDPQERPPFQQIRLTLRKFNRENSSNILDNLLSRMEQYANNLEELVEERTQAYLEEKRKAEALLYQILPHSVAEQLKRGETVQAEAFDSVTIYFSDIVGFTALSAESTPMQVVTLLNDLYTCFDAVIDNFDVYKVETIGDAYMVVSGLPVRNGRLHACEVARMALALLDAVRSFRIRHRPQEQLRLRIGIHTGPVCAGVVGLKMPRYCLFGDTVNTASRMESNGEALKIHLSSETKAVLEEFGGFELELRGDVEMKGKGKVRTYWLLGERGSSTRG
Sequence of Cytochrome P450 3A4 (Homo sapiens) (P08684 whole entry, looked up): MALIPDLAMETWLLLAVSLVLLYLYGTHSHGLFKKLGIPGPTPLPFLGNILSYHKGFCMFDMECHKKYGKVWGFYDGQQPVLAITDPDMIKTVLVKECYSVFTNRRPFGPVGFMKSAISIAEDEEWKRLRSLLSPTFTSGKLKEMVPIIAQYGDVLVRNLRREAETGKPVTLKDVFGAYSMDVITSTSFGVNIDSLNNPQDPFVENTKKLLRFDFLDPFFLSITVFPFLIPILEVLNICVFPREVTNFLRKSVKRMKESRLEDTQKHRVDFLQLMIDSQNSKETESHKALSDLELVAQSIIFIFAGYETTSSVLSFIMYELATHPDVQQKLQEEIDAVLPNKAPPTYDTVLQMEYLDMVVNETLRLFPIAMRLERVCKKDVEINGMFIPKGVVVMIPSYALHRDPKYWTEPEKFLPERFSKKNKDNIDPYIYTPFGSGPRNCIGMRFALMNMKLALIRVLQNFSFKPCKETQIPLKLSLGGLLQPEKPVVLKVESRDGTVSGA
Sequence of Cytochrome P450 2D6 (Homo sapiens) (P10635 whole entry, looked up): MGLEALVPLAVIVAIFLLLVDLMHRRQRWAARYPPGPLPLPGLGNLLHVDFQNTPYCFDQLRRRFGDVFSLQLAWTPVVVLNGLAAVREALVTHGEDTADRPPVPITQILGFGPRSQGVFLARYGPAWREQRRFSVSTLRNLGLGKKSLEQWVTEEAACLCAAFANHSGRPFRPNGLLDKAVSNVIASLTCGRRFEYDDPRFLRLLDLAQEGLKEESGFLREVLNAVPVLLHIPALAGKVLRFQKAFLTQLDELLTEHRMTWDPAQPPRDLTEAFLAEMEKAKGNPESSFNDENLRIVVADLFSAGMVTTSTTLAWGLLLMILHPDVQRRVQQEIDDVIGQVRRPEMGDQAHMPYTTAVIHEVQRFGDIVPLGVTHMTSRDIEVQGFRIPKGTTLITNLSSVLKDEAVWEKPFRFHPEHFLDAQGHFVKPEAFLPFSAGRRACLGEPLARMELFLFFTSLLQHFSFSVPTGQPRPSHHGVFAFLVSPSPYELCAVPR
Sequence of Cytochrome P450 2C9 (Homo sapiens) (P11712 whole entry, looked up): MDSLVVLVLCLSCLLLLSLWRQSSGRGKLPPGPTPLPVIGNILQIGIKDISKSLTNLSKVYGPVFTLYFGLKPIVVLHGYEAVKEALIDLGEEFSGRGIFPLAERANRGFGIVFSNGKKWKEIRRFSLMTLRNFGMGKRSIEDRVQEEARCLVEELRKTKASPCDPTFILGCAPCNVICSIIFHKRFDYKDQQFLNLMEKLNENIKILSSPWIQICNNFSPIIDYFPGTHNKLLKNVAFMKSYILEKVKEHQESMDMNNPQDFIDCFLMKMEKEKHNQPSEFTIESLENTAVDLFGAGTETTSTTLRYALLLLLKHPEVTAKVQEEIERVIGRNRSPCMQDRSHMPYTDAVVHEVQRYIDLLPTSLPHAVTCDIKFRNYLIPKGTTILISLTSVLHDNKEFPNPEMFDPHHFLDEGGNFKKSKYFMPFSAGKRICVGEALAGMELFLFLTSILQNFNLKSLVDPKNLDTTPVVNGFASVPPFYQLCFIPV
Sequence of Cytochrome P450 2C19 (Homo sapiens) (P33261 whole entry, looked up): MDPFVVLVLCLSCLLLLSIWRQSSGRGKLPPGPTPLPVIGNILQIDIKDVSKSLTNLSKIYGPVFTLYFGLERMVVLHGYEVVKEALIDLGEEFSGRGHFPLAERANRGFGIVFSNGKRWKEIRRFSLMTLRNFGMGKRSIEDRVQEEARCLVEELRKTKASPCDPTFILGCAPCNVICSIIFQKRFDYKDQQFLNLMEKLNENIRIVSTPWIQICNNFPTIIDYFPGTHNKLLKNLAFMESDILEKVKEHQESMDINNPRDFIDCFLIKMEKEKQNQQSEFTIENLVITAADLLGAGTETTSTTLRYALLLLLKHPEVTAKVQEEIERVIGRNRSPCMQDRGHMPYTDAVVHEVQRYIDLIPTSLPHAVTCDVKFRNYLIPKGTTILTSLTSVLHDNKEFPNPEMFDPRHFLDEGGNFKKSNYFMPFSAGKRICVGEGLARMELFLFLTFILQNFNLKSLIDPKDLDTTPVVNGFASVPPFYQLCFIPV

CC(CCN1CCCCc2nc(C)c(C)cc21)=NO[C@@H](C)CN1CCCCc2nc(C)c(C)cc21
inactive: Potency [1] | Potency [2] | Potency [3] | Potency [4]

COC(=O)CC=C[C@H](C)[C@@H](NC(=O)C(F)(F)F)c1ccccc1Br
inactive: Potency [1] | Potency [2] | Potency [5] | Potency [6] | Potency [4]

CC(CCC(=O)OC[C@H]1O[C@H](C#Cc2ccccc2)C=C[C@H]1Oc1ccc(C)cc1)=NOC[C@@H](O)COCc1ccco1
inactive: Potency [1] | Potency [2] | Potency [5] | Potency [6] | Potency [4]

COC(=O)C1=C[C@@]2(c3ccc(F)cc3[C@@H](OC)[C@@H]2C)[C@@H]2C=C[C@H]1C2
inactive: Potency [1] | Potency [2] | Potency [5] | Potency [6] | Potency [4]

COc1ccc([C@]23Cc4cc(C#N)ccc4[C@H](O2)C2=C(CC4(CCCCC4)OC2=O)O3)cc1
inactive: Potency [1] | Potency [2] | Potency [3] | Potency [4]

C#CCN1C(=O)C2(CC(C)=C[C@@H](C)O2)c2c(Br)cccc21 (some centres undefined)
inactive: Potency [1] | Potency [2] | Potency [5] | Potency [6] | Potency [4]

COC(=O)C=P(c1ccccc1)(c1ccccc1)c1ccccc1
inactive: Potency [1] | Potency [2] | Potency [5] | Potency [6] | Potency [4]

C=C(C)C(=O)C=Cc1ccc(Br)cc1
inactive: Potency [1] | Potency [2] | Potency [5] | Potency [6] | Potency [4]

COC(=O)C1=C(C(=O)OC)[C@@H]2Nc3ccccc3[C@@]23C[C@@H](C(=O)OC)N(C(=O)Nc2ccccc2F)C3=N1
inactive: Potency [1] | Potency [2] | Potency [5] | Potency [6] | Potency [4]

CCN1C(=NCc2ccc(OC)cc2)N[C@@H](CCc2ccccc2)[C@H](C(=O)NCc2ccc(OC)cc2)[C@H]1C
inactive: Potency [1] | Potency [2] | Potency [5] | Potency [6] | Potency [4]

C[C@H]1Cc2c(-c3ccccc3)nc3c(c2CO1)CN(S(=O)(=O)c1ccc2c(c1)OCCN2C)CC3
inactive: activity, negative = inhibition [1] 0.591% [at 1.12 µM] | Potency [2] | Potency [5] | Potency [6] | Potency [4]

CCN1C(=NCC(C)C)N[C@@H](CCc2ccccc2)[C@H](C(=O)OC)[C@H]1C
inactive: Potency [1] | Potency [2] | Potency [5] | Potency [6] | Potency [4]

COC1=CC2C(=O)C(C1=O)[C@H](c1ccccc1)[C@H]2C (some centres undefined)
inactive: Potency [1] | Potency [2] | Potency [5] | Potency [6] | Potency [4]

COc1ccc2c(c1)CO[C@H]([C@H](O)CBr)[C@H]2C=Cc1ccccc1
inactive: Potency [1] | Potency [2] | Potency [3] | Potency [4]

CCOC(=O)CN1C(=O)NC(c2cccc(F)c2)C(C(=O)OC)=C1C (centres undefined)
inactive: Potency [1] | Potency [2] | Potency [5] | Potency [6] | Potency [4]

CCCCCC1=CC2=C(C(=O)OC)C(c3ccccc3)NC(=O)N2CC1 (centres undefined)
inactive: Potency [1] | Potency [2] | Potency [5] | Potency [6] | Potency [4]

COC(=O)C1=C(C(=O)OC)[C@@H]2Nc3ccccc3[C@@]23C[C@@H](C(=O)OC)N(C(=O)Nc2ccc(C(F)(F)F)cc2)C3=N1
inactive: Potency [1] | Potency [2] | Potency [5] | Potency [6] | Potency [4]

C=CCC1(c2ccccc2)Oc2ccccc2-c2nc3cc(Cl)c(Cl)cc3nc21 (centres undefined)
inactive: activity change, negative = inhibition [7] -6.17% [at 11.4 µM] and 38.3% [at 11.4 µM] | activity change, negative = inhibition [8] -17.8% [at 11.4 µM] and -22.2% [at 11.4 µM] | activity change, negative = inhibition [9] 2.78% [at 11.4 µM] and 6.33% [at 11.4 µM] | activity, negative = inhibition [10] 39.4% [at 11.4 µM] and 70.5% [at 11.4 µM] | Potency [1] | Potency [2] | Potency [5] | Potency [6] | Potency [4]

COc1ccc(C2=CC3=C(Br)C(=O)C(C)(O)C(=O)C3=CO2)cc1 (centres undefined)
inactive: Potency [1] | Potency [2] | Potency [5] | Potency [6] | Potency [4]

COCCN1C(=S)NC(c2cccc(F)c2)C(C(=O)OC)=C1C (centres undefined)
inactive: Potency [1] | Potency [2] | Potency [3] | Potency [4]

CCOC(=O)[C@@]1([C@@H](NC(=O)OC)c2ccco2)CCCC1=O
inactive: Potency [1] | Potency [2] | Potency [5] | Potency [6] | Potency [4]

COC(=O)C1=C(C(=O)OC)[C@@H]2N(C)c3ccccc3[C@@]23C[C@@H](C(=O)OC)N(C(=O)c2cc(C)oc2C)C3=N1
inactive: Potency [1] | Potency [2] | Potency [5] | Potency [6] | Potency [4]

C[C@H]1Cc2c(COc3ccccc3)nc3c(c2CO1)CN(C(=O)C1CC1)CC3
inactive: Potency [1] | Potency [2] | Potency [5] | Potency [6] | Potency [4]

COCCN1C(=O)NC(c2ccc(Br)cc2)C(C(C)=O)=C1C (centres undefined)
inactive: Potency [1] | Potency [2] | Potency [3] | Potency [4]

COc1ccc2c(c1)O[C@@H](c1cccc(C(F)(F)F)c1)[C@H](O)C2=O
inactive: Potency [1] | Potency [2] | Potency [5] | Potency [6] | Potency [4]

C=CCN1c2ccccc2[C@]23C[C@@H](C(=O)OC)N(C(=O)OCC)C2=NC(C(=O)OC)=C(C(=O)OC)[C@H]13
inactive: Potency [1] | Potency [2] | Potency [5] | Potency [6] | Potency [4]
